# Screens (PubChem)
# Prx2 Sm inh: Schistosoma Mansoni Peroxiredoxins (Prx2). Potency, µM. S. mansoni Prx2 activity coupled to TGR/GSH (TGR is thioredoxin glutathione reductase), NADPH fluorescence loss, qHTS. Schistosoma mansoni peroxiredoxin 2 (Prx2). 65,000 compounds, 0.07% hits
#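 qHTS, coupled TGR/Prx2 format; 15 min compound preincubation at RT; reaction started with H2O2 (2.5 mM aliquot); kinetic NADPH fluorescence decrease, ex 365/em 450 nm.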
# Anthrax LT inh: qHTS Assay for Anthrax Lethal Toxin Internalization; AID 912, 2007; Potency, µM (titrated, usually from 40 µM), for the others: top-dose activity change, negative = inhibition, usual class: inhibitors; Cells, anthrax lethal toxin internalization, FRET ratio (460/530); 70,000 compounds, 0.67% hits; also: % is scaled to controls: 0 for no effect and ±100 for the full control effect; nearly all actives have a fitted effect of over 50% in size
# AmpC inh det: Promiscuous and Specific Inhibitors of AmpC Beta-Lactamase (assay with detergent). P00811. purified AmpC, nitrocefin hydrolysis with detergent. Potency, µM (doses to about 28.7 µM), for inactives: top-dose activity change, negative = inhibition. AID 584, 2007. 71,000 compounds, 0.09% hits; active = well fitted curve in the direction sought with a large enough effect; inconclusive = small, poorly fitted or top-dose-only effect; also: % is scaled to controls: 0 for no effect and ±100 for the full control effect
# Target sequence (P00811 whole entry, looked up): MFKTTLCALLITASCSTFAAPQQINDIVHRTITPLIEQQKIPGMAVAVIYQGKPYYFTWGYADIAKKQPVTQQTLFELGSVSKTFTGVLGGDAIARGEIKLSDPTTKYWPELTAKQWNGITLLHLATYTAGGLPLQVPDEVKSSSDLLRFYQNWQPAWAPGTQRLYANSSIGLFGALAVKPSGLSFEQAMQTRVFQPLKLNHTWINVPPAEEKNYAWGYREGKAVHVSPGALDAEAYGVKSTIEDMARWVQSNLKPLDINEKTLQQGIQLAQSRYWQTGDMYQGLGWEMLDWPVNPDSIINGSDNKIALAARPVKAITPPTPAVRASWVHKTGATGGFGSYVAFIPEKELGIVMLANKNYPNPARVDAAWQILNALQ
#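 E. coli AmpC (5.3 nM) in 20 mM phosphate pH 7.0 with 0.01% Triton X-100, preincubated 15 min RT with compound; nitrocefin (2 uL of 800 uM stock) hydrolysis followed by 480 nm absorbance every 20 s over 4 min.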
# AmpC nodet inh: Promiscuous and Specific Inhibitors of AmpC Beta-Lactamase (assay without detergent); P00811; AmpC nitrocefin hydrolysis, absorbance 480 nm, no detergent; Potency, µM (titrated, usually from 28.7 µM), for the others: top-dose activity change, negative = inhibition; 71,000 compounds, 1.8% hits; AID 585, 2007; also: % of control where 0% means no effect
#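 Enzyme, pH 7.0 phosphate. Compound titrations were pre-incubated with AmpC for 15 min at room temperature before nitrocefin (stock 800 uM) addition; product formation was recorded at 480 nm every 20 s for 4 min.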
# Numbers without * were called inactive; ? = inconclusive; nt = no result shown; [ ] = remark or other dose. Shown are actives, neighbours in structure and some others; about 2.6% of the full set was active somewhere. Unless noted, calls follow the shape of the full dose curve. Potency is read from the fitted curve at half-maximal effect.
SMILES,Prx2 Sm inh,Anthrax LT inh,AmpC inh det,AmpC nodet inh
CCCCOC(=O)C1C2C=CC3(CN(CCc4ccccc4)C(=O)C13)O2 (stereo not given),>57,14.9%,11.7%,3.98µM*[single pt active]
Cc1nc2ccc(S(=O)(=O)NC(C(=O)N3CCC(C)CC3)C(C)C)cc2s1 (stereo not given),>57,-10.8%,23.1%,3.98µM*[single pt active]
CC1C(=O)CC(c2ccccc2)N(C)C1c1ccccc1 (stereo not given),>57,?,13.6%,3.98µM*[single pt active]
COC(=O)C(C)Sc1nnc(Cc2cc(=O)[nH]c(=O)[nH]2)n1-c1cc(C)ccc1C (stereo not given),>57,-5.3%,14.2%,2µM*
CN(C)Cc1ccccc1-c1cc(NCc2ccccc2)ncn1,>57,5.7%,11.3%,19.8%
Nc1ccc(Cl)cc1Cl,nt,?,10.3%,-5.0%
Nc1nc2c(s1)CC(c1ccccc1)CC2 (stereo not given),>57,3.7%,7.7%,7.94µM*
CN1CCN(c2ncc3ncc(=O)n(-c4ccccc4)c3n2)CC1,>57,-2.6%,5.1%,6.9%
COc1ccccc1NC(=O)N1CCN(c2ccc3nncn3n2)CC1,>57,6.3%,15.0%,3.98µM*[single pt active]
CCOC(=O)N1CCN(c2c(N3CCN(c4ccccn4)CC3)c(=O)c2=O)CC1,>57,-9.6%,13.3%,3.98µM*[single pt active]
COc1ccc(-c2nc3cnc(N4CCOCC4)nc3n(C3CC3)c2=O)cc1,>57,?,1.6%,6.0%
CCOC(=O)N1CCC(NC(=O)Cn2nc(-c3ccccc3)ccc2=O)CC1,>57,?,-6.3%,111.8%
CCCc1cc(C(=O)Nc2sc(C)c(C)c2C(=O)OCC)no1,>57,?,21.0%,3.98µM*[single pt active]
O=C(NCc1cccnc1)c1ccccc1Br,>57,-1.7%,-0.9%,3.2%
CCCCC/C=C\C/C=C\C/C=C\C/C=C\CCCC(=O)NCC(=O)O,>57,6.1%,-4.9%,145.7%
O=C(Cn1nc(Cc2ccncc2)c2ccccc2c1=O)N1CCc2ccccc2C1,>57,-1.5%,10.8%,3.98µM*[single pt active]
CC(C)CC(NS(=O)(=O)c1ccc2c(c1)oc(=O)n2C)C(=O)NCc1cccnc1 (stereo not given),>57,-6.6%,13.7%,3.98µM*[single pt active]
COc1ccc(OC)c(CN2C(=O)c3ccccc3C2C(=O)NCc2cccnc2)c1 (stereo not given),>57,0.9%,11.4%,3.98µM*[single pt active]
CN(Cc1ccco1)c1cc(-c2ccoc2)ncn1,>57,-13.9%,0.6%,17.8%
O=C(O)CSCc1cccc2ccccc12,>57,1.2%[8 µM],-3.1%[5.75 µM],5.7%[5.75 µM]
O=C(NCCN1C(=O)C2C3C=CC(C3)C2C1=O)Nc1ccc(Br)cc1 (stereo not given),>57,-13.4%,13.5%,3.98µM*[single pt active]
CCCN(CCC)CCCNC(=O)c1cc2c(=O)n(C)c3ccccc3c2n1C,>57,3.16µM*,17.1%,18.4%
COc1cc(S(=O)(=O)NCc2ccc3c(c2)OCO3)ccc1Cl,>57,?,6.8%,-13.8%
CCN(CC)S(=O)(=O)c1ccc(-c2nnc3sc4cccc(C)c4n23)cc1,>57,?,14.0%,3.98µM*[single pt active]
COc1cc2c(C)nc3onc(-c4ccccc4)c3c2cc1OC,>57,1µM*,-3.5%,103.6%
SMILES,Prx2 Sm inh,Anthrax LT inh,AmpC inh det,AmpC nodet inh
CCOC(=O)N1CCN(c2c(Nc3ccc4c(c3)OCCO4)c(=O)c2=O)CC1,>57,?,12.7%,3.98µM*[single pt active]
CSc1nc2nc(C)cc(-c3ccccc3)n2n1,>57,5.1%,-5.6%,11.6%
CCc1ccc(NC(=O)Cn2c(SC)nc3ccccc32)cc1,>57,?,5.0%,47.2%
N#CC1=C2SCN(c3ccccc3)CN2C(=O)CC1c1cccs1 (stereo not given),>57,-12.8%,-4.7%,-6.0%
CN(Cc1cccc2ccccc12)Cc1cccc2ccccc12,>57,-8.8%[8 µM],-3.1%[5.75 µM],-1.8%[5.75 µM]
Cc1cc(NC(=O)c2cc(-c3cccs3)nc3ccccc23)no1,>57,?,5.5%,3.98µM*[single pt active]
COc1ccc(COC(=O)N/N=C2/C[C@@H](O)[C@@H](O)[C@@H]3[C@@H]4C(=O)N(C5CCCCC5)C(=O)[C@H]4CC[C@@H]23)cc1,nt,-3.0%[8 µM],nt,nt
COc1ccc(Oc2ncc3nc(-c4cccs4)c(=O)n(C)c3n2)cc1,>57,?,5.1%,14.8%
CC1CCN(CC(C)OC(=O)c2ccc3c(c2)OCCO3)CC1 (stereo not given),>57,-7.2%,26.6%,3.98µM*[single pt active]
O=S(=O)(c1ccccc1)N1CCC2(CC1)CN(c1ccncc1)C2,>57,-5.1%,12.3%,17.8%
CCOC(=O)Cc1csc(-n2sc3ccccc3c2=O)n1,>57,3.16µM*,9.3%,6.2%
CC(C)NC(=O)N1CCC2(CC1)CCN(C(=O)c1cccc(F)c1)CC2,>57,15.0%,-3.6%,12.3%
COc1ccc(OC)c(NS(=O)(=O)c2ccc(NC(=O)C3COc4ccccc4O3)cc2)c1 (stereo not given),nt,?,-0.5%,10µM*
COc1ccc(NC(=O)NCCCN2CCc3ccccc3C2)cc1,>57,-9.4%,14.4%,3.98µM*[single pt active]
CCOC(=O)C1CCCN(CCC(=O)Nc2cccc(F)c2)C1 (stereo not given),>57,-20.3%,9.1%,-3.3%
Cc1cc(NC(=O)c2cc(-c3ccccn3)nc3ccccc23)no1,>57,?,-5.5%,18.5%
CCN(CC)CCCNC(=O)c1cc2c(=O)n(C)c3ccccc3c2n1C,nt,10µM*,9.4%,?
CCOC(=O)N1CCC(NC(=O)c2ccc(CS(=O)(=O)c3ccc(OC)cc3)o2)CC1,>57,6.6%,13.2%,3.98µM*[single pt active]
COc1ccc(CN2C(=O)c3ccccc3C2C(=O)NCc2cccnc2)c(OC)c1 (stereo not given),>57,3.1%,-5.4%,21.4%
Cc1ccc(S(=O)(=O)n2nc(C)c(Br)c2C)c(C)c1C,>57,12.6µM*,7.9%,-7.5%
COc1ccc(C#CC2C=CC(Oc3cc(C)cc(C)c3)C(CO)O2)cc1 (stereo not given),nt,-13.1%[8 µM],nt,nt
CS(=O)(=O)Nc1cccc(-c2ccc3ncnc(Nc4ccccc4)c3c2)c1,>57,?,0.5%,-9.8%
Cn1cccc1Cc1nnc(SCC(=O)NC2CCCC2)n1-c1ccc(F)cc1,>57,-24.4%,15.4%,3.98µM*[single pt active]
CSc1nc2ccccc2n1CC(=O)Nc1ccccc1,nt,15.8µM*,4.4%,5.5%
CC(C)[C@@]1(NC(=O)[C@@H]2C[C@H]3c4cccc5[nH]cc(c45)C[C@@H]3N(C)C2)O[C@@]2(O)[C@H]3CCCN3C(=O)[C@@H](Cc3ccccc3)N2C1=O,>57,?,-3.9%,120.7%
COc1ccc(-c2nc(CS(=O)CC(=O)NCc3cccnc3)c(C)o2)cc1 (stereo not given),>57,0.1%,8.9%,3.16µM*[single pt active]
c1ccc2c(c1)c1c3n2CCNC3CCC1 (stereo not given),>57,?,-3.5%,10.7%
